Measured values taken from PubChem BioAssay (Tox21).
Active and inactive are the calls of the source. A call without a number means that no potency is given here. Calls follow the shape of the dose curve; as a rule, active = well fitted curve in the direction sought with a large enough effect in the signal ratio in the repeat runs (not every such curve was filed as active); inconclusive = weak or mixed curves, or effect the other way; inactive = no such curve, though single readings can be large or run the other way; the % refers to the signal ratio. Non-standard residues stand in square brackets, D forms with d. Residues, ends and D or L forms follow the SMILES beside them. pGlu = O=C1CC[C@@H](C(=O)O)N1; Thz = O=C(O)[C@@H]1CSCN1

Molecular target: Estrogen receptor (Homo sapiens) (UniProt P03372)
Test: qHTS assay to identify small molecule antagonists of the estrogen receptor alpha (ER-alpha) signaling pathway (AID 743069)
Details: HEK293 ER-alpha-UAS-bla, beta-lactamase ratio, antagonist mode; series mostly up to 69.4 µM
From the text: National Center for Advancing Translational Sciences [NCATS]
NIH Chemical Genomics Center [NCGC]
U.S. Environmental Protection Agency [EPA]
National Institutes of Environmental Health Sciences [NIEHS]
National Toxicology Program [NTP]
U.S. Food and Drug Administration [FDA]
Estrogen receptor (ER), a nuclear hormone receptor, plays an important role in development, metabolic homeostasis and reproduction. Two subtypes of ER, ER-alpha and ER-beta have similar expression patterns with some uniqueness in both types. Endocrine disrupting chemicals (EDCs) and their interactions with steroid hormone receptors like ER causes disruption of normal endocrine function. To identify the compounds that inhibit ER signaling, an ER-alpha-UAS-bla GripTiteTM cell line (Invitrogen, Carlsbad, CA, USA) containing a beta-lactamase reporter gene under the control of an Upstream Activator Sequence (UAS) stably integrated into HEK293 cells was used to screen the Tox21 10K compound library.
Tox21 Assay Protocol Summary:
ER-alpha-bla cells were cultured in assay medium containing 2% charcoal stripped FBS overnight in the culture flasks before the assay was performed. The cells were dispensed at 5,000 cells/5 uL of assay medium per well into black wall/clear-bottom 1536-well plates using a Multidrop Combi (ThermoFisher Scientific, Waltham, MA) dispenser. After the assay plates were incubated at a 37C and 5% CO2 for 4 hr, 23 nL of compounds dissolved in DMSO, positive controls or DMSO only was transferred to the assay plate by a Pintool station (Kalypsys, San Diego, CA), followed by addition of 1 uL of 17beta-estradiol in assay medium using a Flying Reagent Dispenser (Aurora Discovery, San Diego, CA). The plates were incubated at 37C and 5% CO2 for 18 hr. Then 1 uL of LiveBLAzerTM B/G FRET substrate was added using a Flying Reagent Dispenser, the plates were incubated at room temperature for 2 hours, and fluorescence intensity was measured by an Envision plate reader (PerkinElmer, Shelton, CT).
Potency is read from the fitted curve at half-maximal effect.

Estrogen receptor (Homo sapiens), sequence (P03372 whole entry, looked up): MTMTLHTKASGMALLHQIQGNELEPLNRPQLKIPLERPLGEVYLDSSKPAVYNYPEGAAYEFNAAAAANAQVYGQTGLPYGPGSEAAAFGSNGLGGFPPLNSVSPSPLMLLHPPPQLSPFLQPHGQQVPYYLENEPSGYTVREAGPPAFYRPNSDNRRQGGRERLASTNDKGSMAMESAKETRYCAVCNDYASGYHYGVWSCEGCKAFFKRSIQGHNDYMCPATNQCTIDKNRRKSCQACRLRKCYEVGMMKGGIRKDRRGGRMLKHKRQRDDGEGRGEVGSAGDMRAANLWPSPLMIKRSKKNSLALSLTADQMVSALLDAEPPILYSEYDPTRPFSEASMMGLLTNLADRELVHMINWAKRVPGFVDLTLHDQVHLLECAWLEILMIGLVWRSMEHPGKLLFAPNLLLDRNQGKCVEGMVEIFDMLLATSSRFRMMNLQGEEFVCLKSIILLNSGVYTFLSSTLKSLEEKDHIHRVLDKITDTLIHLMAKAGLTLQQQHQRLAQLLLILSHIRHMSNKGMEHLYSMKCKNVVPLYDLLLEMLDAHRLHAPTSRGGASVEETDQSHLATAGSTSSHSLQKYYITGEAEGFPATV

Row | Compound | Potency
1 | NCCC(=O)[N-][C@@H](Cc1cnc[nH]1)C(=O)O.[Zn] | inactive
2 | C/C(=C(\CCOC(=O)c1ccccc1)SS/C(CCOC(=O)c1ccccc1)=C(/C)N(C=O)Cc1cnc(C)nc1N)N(C=O)Cc1cnc(C)nc1N | inactive
3 | Cc1cccc(C)c1Nc1ncccc1C(=O)O | inactive
4 | CC(C(=O)O)c1ccc(C2CCCCC2)c2ccccc12 (stereo not given) | inactive
5 | CC[C@@]1(O)C(=O)OCc2c1cc1n(c2=O)Cc2cc3c([N+](=O)[O-])cccc3nc2-1 | 4.77 µM [inconclusive] (active)
6 | FC(F)(F)C(F)(F)C(F)(F)C(F)(F)C(F)(F)C(F)(F)F | inactive
7 | CN1[C@@H]2CC[C@H]1CC(OC(c1ccccc1)c1ccccc1)C2 (stereo not given in full) | inactive
8 | C=C1CC[C@H](O)CC1=C/C=C1\CCC[C@]2(C)[C@@H]([C@H](C)CC[C@@H](O)C(C)(C)O)CC[C@@H]12 | 21.3 µM [inconclusive] (active)
9 | C[N@+]12CCCC[C@@H]1CCC(=C(c1cccs1)c1cccs1)C2 | inactive
10 | O=[N+]([O-])O[C@@H]1CO[C@H]2[C@@H]1OC[C@@H]2O | inactive
11 | FCOC(C(F)(F)F)C(F)(F)F | inactive
12 | CC1=C(/C=C/C(C)=C/C=C/C(C)=C/C=C/C=C(C)/C=C/C=C(C)/C=C/C2=C(C)C(=O)CCC2(C)C)C(C)(C)CCC1=O | inactive
13 | COc1ccc(CCNCC(O)COc2cccc(C)c2)cc1OC (stereo not given) | inactive
14 | CC1(C)C(\C=C/C=C\C=C/C=C2/N(CCCCS(=O)(=O)O)c3ccc4ccccc4c3C2(C)C)=[N+](CCCCS(=O)(=O)[O-])c2ccc3ccccc3c21 | inactive
15 | C[C@@](Cc1ccc(O)c(O)c1)(NN)C(=O)O | inactive
16 | CC(C)CCCC(C)NC(C)C (stereo not given) | inactive
17 | O=C1CC[C@@H](C(=O)N2CSC[C@H]2C(=O)O)N1 ([pGlu]-[Thz]-OH) | inactive
18 | CCC(=O)OCC(=O)[C@@]1(OC(=O)CC)[C@@H](C)C[C@H]2[C@@H]3CCC4=CC(=O)C=C[C@]4(C)[C@@]3(Cl)[C@@H](O)C[C@@]21C | inactive
19 | CC(C)(CO)[C@@H](O)C(=O)NCCCC(=O)O | inactive
20 | CC(=O)N=c1sc(S(N)(=O)=O)nn1C | inactive

Row | Compound | Potency
21 | C[C@H]1[C@@H](OC(=O)CCC(=O)O)O[C@@H]2OC3(C)CC[C@H]4[C@H](C)CC[C@@H]1[C@@]24OO3 | 7.56 µM [inconclusive] (active)
22 | C[C@H](N)C(=O)N[C@@H](C)P(=O)(O)O | inactive
23 | CC(CN1c2ccccc2Sc2ccc(S(=O)(=O)N(C)C)cc21)N(C)C (stereo not given) | inactive
24 | COc1cc(Br)c(C[N+]2(CCOCCC3CCC4CC3C4(C)C)CCOCC2)cc1OC (stereo not given) | inactive
25 | CC(=O)[C@]1(O)Cc2c(O)c3c(c(O)c2[C@@H](O[C@H]2C[C@H](N)[C@H](O)[C@H](C)O2)C1)C(=O)c1c(O)cccc1C3=O | 10.7 µM [inconclusive] (active)
26 | CN1CCCC(CN2c3ccccc3Sc3ccccc32)C1 (stereo not given) | 19 µM [inhibitor] (active)
27 | COc1cc([C@@H]2c3cc4c(cc3C(O[C@@H]3O[C@@H]5CO[C@@H](C)O[C@H]5[C@H](O)[C@H]3O)C3COC(=O)[C@@H]32)OCO4)cc(OC)c1OP(=O)(O)O (stereo not given in full) | inactive
28 | COc1ccc(C(=O)CCC(=O)O)c2ccccc12 | inactive
29 | O=C(O)c1cc(N=Nc2ccc(O)c(C(=O)O)c2)ccc1O | inactive
30 | CCCCCCCCCCCCCCCCSCC(COC)COP(=O)([O-])OCC[N+](C)(C)C (stereo not given) | 21.3 µM [inhibitor] (active)
31 | COC(=O)[C@@H](N)CS | inactive
32 | O=C(O)c1ccc(NC(=O)[C@H](Cc2ccc(O)cc2)NC(=O)c2ccccc2)cc1 | inactive
33 | O=P(O)(O)C(O)(Cc1cnc2ccccn12)P(=O)(O)O | inactive
34 | N[C@@H](C(=O)N[C@@H]1C(=O)N2C(C(=O)O)=C(Cl)CC[C@H]12)c1ccccc1 | inactive
35 | N#Cc1ccc2c(c1)N(CCCN1CCC(O)CC1)c1ccccc1S2 | inactive
36 | O=[N+]([O-])c1ccc(Oc2ccc(N=C=S)cc2)cc1 | 0.848 µM [inconclusive] (active)
37 | C=C[C@]1(C)C[C@@H](OC(=O)CO)[C@]2(C)[C@H](C)CC[C@]3(CCC(=O)[C@H]32)[C@@H](C)[C@@H]1O | inactive
38 | CS(=O)(=O)NC(=O)CCC/C=C\C[C@H]1C(=O)C[C@@H](O)[C@@H]1/C=C/[C@H](O)COc1ccccc1 | inactive
39 | CO/N=C(\C(=O)N[C@@H]1C(=O)N2C(C(=O)O)=C(CSC(=O)c3ccco3)CS[C@H]12)c1csc(N)n1 | inactive
40 | Nc1c(Br)cc(Br)cc1CNC1CCC(O)CC1 (stereo not given) | inactive
